This passage reports residual activity results from ChEMBL document CHEMBL2218924, “A broad activity screen in support of a chemogenomic map for kinase signalling research and drug discovery” (Biochem J, 2013).

Experiment [1] addresses T1, Serine/threonine-protein kinase TBK1 (Homo sapiens) (UniProt Q9UHD2).
T1 sequence (whole entry): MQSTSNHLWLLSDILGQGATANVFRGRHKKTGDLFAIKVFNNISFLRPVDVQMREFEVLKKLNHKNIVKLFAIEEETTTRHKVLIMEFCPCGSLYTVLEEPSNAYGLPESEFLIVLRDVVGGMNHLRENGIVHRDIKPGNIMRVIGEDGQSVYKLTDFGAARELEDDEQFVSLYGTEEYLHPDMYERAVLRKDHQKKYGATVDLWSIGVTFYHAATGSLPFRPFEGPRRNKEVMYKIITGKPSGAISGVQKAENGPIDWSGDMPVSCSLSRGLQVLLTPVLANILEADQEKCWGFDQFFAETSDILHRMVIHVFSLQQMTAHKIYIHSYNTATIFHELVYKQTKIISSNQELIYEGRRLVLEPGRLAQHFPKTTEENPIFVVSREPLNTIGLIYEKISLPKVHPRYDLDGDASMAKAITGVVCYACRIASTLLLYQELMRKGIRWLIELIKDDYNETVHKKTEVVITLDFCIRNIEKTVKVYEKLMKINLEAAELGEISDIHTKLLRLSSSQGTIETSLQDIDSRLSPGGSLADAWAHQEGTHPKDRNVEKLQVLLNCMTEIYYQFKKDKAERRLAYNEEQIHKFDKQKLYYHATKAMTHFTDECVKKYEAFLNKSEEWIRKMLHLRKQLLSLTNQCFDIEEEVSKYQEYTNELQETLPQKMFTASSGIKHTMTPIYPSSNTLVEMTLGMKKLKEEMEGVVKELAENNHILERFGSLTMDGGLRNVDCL
To be noted: at 10 µM.

Experiment [2] deals with T2, TGF-beta receptor type-1 (Homo sapiens) (UniProt P36897).
T2 sequence (whole entry): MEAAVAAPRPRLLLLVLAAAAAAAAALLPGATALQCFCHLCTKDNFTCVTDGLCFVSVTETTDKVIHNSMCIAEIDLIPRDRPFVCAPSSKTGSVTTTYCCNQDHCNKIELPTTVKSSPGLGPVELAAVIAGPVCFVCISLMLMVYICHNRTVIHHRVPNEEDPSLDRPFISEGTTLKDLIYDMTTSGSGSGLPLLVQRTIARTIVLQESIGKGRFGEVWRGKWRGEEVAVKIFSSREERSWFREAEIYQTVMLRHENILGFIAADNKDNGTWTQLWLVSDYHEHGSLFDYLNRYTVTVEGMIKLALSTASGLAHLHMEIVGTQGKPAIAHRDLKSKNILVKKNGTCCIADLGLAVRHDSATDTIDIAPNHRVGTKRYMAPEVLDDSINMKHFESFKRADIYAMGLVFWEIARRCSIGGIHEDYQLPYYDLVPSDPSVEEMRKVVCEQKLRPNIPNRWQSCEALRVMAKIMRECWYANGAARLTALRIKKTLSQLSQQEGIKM
To be noted: at 1 µM.

Experiment [3] has as its target T2, TGF-beta receptor type-1 (Homo sapiens). To be noted: at 10 µM.
For experiment [4], the target named is Insulin-like growth factor 1 receptor (Homo sapiens) (UniProt P08069). To be noted: at 1 µM.
Chain of Insulin-like growth factor 1 receptor (Homo sapiens) (P08069 31-736 limits assumed): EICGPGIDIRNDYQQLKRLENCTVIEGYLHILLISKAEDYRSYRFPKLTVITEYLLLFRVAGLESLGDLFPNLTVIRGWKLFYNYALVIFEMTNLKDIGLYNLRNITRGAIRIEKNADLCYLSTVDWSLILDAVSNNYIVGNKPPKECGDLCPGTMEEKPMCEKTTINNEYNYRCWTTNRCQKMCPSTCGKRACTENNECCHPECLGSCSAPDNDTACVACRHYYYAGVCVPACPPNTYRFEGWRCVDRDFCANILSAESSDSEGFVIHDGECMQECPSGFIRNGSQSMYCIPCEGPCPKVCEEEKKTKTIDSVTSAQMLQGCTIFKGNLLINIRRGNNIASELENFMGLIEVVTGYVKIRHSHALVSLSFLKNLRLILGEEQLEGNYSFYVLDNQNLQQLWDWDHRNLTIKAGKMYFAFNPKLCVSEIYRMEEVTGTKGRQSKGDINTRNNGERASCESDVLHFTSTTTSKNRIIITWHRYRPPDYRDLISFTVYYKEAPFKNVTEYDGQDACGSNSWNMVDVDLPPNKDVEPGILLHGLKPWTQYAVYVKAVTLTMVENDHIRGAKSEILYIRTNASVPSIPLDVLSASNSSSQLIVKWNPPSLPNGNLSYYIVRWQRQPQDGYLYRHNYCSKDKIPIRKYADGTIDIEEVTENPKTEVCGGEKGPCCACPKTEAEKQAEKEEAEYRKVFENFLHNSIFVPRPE
Chain of Insulin-like growth factor 1 receptor (Homo sapiens) (P08069 741-1367 limits assumed): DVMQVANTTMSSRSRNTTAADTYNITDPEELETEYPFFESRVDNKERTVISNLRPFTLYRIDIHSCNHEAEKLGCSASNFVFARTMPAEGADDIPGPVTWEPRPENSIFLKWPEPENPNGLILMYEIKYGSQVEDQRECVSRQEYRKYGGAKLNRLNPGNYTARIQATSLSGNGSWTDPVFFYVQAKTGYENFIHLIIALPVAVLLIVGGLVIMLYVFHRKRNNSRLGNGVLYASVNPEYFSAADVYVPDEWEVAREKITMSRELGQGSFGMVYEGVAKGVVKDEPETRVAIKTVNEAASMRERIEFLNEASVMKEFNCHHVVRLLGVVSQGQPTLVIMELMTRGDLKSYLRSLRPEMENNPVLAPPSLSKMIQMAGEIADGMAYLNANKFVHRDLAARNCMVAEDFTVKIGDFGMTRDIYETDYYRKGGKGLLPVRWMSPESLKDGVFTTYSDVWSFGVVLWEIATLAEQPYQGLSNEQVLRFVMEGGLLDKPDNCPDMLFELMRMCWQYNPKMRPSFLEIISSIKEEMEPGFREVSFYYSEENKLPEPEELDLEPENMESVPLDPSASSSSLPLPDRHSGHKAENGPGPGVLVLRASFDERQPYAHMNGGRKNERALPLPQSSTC
For experiment [5] the target is unchanged. The settings on record: at 10 µM.
For experiment [6], the target named is T3, Inhibitor of nuclear factor kappa-B kinase subunit alpha (Homo sapiens) (UniProt O15111).
T3 sequence (whole entry): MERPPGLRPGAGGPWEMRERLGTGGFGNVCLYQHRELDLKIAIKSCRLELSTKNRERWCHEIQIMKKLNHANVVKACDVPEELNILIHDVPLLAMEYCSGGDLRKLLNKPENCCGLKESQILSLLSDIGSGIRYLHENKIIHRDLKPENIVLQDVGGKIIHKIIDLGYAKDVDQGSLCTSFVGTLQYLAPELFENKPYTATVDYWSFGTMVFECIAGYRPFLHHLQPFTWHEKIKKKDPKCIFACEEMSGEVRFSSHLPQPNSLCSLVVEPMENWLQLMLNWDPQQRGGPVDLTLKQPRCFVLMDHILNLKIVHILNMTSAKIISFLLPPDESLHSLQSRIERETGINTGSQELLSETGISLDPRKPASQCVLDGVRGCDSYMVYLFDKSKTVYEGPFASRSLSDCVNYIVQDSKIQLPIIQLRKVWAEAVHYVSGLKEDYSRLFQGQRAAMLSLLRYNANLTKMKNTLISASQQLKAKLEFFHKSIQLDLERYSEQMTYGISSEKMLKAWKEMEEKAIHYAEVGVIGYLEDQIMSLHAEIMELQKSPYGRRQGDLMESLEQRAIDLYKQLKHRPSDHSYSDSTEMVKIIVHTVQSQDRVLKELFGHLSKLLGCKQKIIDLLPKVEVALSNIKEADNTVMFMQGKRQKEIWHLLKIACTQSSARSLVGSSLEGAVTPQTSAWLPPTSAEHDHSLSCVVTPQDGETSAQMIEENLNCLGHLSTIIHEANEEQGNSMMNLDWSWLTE
To be noted: at 1 µM.

Experiment [7] deals with T3, Inhibitor of nuclear factor kappa-B kinase subunit alpha (Homo sapiens). To be noted: at 10 µM.
For experiment [8], the target named is T4, Inhibitor of nuclear factor kappa-B kinase subunit beta (Homo sapiens) (UniProt O14920).
T4 sequence (whole entry): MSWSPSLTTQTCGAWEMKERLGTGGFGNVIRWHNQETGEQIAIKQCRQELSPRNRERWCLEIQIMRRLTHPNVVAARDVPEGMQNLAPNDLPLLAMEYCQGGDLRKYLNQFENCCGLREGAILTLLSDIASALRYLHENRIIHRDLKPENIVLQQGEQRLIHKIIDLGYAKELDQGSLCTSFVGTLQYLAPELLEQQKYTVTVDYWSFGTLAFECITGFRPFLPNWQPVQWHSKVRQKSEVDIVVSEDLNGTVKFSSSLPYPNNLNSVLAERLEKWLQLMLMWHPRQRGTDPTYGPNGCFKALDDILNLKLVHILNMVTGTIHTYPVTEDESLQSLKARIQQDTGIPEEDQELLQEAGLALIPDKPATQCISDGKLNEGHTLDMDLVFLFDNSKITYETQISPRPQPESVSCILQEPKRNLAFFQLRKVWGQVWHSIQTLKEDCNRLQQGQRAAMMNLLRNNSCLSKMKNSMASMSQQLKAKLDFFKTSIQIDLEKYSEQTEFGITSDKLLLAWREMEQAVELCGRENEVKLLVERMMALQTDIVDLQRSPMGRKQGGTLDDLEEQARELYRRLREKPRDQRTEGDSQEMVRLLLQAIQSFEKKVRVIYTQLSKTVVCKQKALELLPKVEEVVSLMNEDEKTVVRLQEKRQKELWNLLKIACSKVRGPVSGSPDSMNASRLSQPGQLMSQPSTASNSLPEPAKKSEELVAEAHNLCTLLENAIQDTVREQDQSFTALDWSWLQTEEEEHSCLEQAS
The settings on record: at 1 µM.

The target of experiment [9] is T4, Inhibitor of nuclear factor kappa-B kinase subunit beta (Homo sapiens). The settings on record: at 10 µM.
Experiment [10] deals with Insulin receptor (Homo sapiens) (UniProt P06213). The settings on record: at 1 µM.
Chain of Insulin receptor (Homo sapiens) (P06213 28-758 limits assumed): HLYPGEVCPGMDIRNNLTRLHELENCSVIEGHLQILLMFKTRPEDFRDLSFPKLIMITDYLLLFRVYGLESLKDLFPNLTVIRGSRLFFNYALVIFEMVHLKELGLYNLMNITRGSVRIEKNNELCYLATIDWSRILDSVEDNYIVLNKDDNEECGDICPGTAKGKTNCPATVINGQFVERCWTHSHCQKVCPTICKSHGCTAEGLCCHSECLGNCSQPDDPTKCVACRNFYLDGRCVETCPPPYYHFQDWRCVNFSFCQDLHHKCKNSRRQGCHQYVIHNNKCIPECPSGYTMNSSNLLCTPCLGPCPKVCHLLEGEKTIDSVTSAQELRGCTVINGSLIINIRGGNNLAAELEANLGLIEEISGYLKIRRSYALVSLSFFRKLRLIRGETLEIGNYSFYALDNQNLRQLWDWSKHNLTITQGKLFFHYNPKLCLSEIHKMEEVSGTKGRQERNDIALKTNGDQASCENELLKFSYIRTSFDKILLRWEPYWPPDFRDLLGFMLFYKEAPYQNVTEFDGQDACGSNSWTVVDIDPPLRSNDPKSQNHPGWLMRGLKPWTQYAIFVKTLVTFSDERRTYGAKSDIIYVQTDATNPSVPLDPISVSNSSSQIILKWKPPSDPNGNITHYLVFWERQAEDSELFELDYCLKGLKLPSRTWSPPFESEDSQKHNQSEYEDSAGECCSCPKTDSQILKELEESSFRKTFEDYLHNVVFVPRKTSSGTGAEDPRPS
Chain of Insulin receptor (Homo sapiens) (P06213 763-1382 limits assumed): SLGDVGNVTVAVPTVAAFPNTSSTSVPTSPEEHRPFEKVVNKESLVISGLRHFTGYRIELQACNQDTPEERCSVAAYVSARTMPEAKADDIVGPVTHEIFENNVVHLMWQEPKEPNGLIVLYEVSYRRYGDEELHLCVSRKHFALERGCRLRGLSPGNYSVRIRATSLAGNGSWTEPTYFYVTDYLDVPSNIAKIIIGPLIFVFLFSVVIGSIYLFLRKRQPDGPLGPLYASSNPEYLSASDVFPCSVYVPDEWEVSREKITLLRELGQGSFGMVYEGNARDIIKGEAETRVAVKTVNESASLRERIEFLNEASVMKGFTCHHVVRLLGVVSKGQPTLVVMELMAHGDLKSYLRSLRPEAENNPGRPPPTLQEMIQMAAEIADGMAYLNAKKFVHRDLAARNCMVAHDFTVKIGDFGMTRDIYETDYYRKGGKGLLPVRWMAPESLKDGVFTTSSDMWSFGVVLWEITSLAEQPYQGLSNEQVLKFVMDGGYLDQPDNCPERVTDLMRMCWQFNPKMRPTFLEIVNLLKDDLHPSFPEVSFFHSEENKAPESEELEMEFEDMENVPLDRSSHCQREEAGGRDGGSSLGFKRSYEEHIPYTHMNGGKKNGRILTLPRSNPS

`O=C1NC(=O)/C(=C/c2ccc3c(c2)OC(F)(F)O3)S1`: the residual activity turned out to be 67% in experiment [1]; 95% in [2]; 89% in experiment [3]; 113% in experiment [4]; 102% in experiment [5]; 112% in experiment [6]. In addition, the residual activity stood at 107% in experiment [7], 111% in [8], 92% in [9] and 111% in experiment [10].

The residual activity is the signal under treatment as a percentage of the control signal.
